High-throughput results from PubChem.
Rows were chosen to be rich in hits. Some 0.3% of all compounds tested hit in one or more screens of this group.
NPYLR7 ag: mosquito NPYLR7 agonism; activation, % at 10 µM; AID 1259423; HEK293T NPYLR7/Galpha15, GCaMP6s calcium fluorescence; 0.15% of 270,000 active; in the data active means activation above about 40%;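 further: 0% = vehicle and 100% = reference agonist at the receptor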
mcGAS inh: inhibitors of mouse cGAS; inhibition, % at 12.5 µM; recombinant cGAS, Kinase-Glo ATP depletion luminescence; AID 1259399; Q8C6L5; 0.15% of 160,000 active;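 further: 0% = negative control wells and 100% = reference inhibitor with no enzyme activity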
hcGAS inh: human cGAS inhibition | AID 1259398 | Q8N884 | 0.081% of 290,000 active | recombinant h-cGAS, ATP depletion, Kinase-Glo luminescence | inhibition, % at 12.5 µM;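 further: 0% = vehicle reaction and 100% = reaction without DNA for no activity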
Target sequence (Q8N884 whole entry, looked up): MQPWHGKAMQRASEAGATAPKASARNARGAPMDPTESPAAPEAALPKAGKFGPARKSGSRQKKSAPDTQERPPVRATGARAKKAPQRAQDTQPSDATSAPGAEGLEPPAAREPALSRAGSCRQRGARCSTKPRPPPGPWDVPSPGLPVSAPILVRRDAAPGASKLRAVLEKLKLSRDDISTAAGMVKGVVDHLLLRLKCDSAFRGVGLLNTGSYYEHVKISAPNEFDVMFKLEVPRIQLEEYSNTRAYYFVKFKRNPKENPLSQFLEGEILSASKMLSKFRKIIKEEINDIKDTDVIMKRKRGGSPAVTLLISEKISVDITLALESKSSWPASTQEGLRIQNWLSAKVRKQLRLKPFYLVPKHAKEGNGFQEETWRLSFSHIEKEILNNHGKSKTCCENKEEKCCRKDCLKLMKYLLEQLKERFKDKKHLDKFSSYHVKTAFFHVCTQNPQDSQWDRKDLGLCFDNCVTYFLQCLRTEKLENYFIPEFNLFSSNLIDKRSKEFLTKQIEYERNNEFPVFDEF
* marks the source's active call; other numbers are inactive results; . = no result shown; ! = not confirmed by another sample. Unless noted, no stated cut-off is given here; in the data, active means inhibition above about 40%; inactive means the rest.

SMILES	NPYLR7 ag	mcGAS inh	hcGAS inh
O=C1/C(=C/c2csnn2)CCOc2cc(Br)ccc21	13	53*	-6
Cc1ccc(OCC2c3ccsc3CCN2C(=O)CN(C(=O)c2ccco2)C2CC2)c(C)c1 (configuration not stated)	-3	-6	-7
CC(C)(C)c1cc2nc(-c3ccccc3Cl)cc(C(=O)NCCc3ccccn3)n2n1	3	-3	-5
CCCC[n+]1c(C)cc(C=C2Sc3ccccc3N2CC)cc1C	258*	.	2
O=C(CC(c1cccc([N+](=O)[O-])c1)c1c[nH]c2ccccc12)N1CCN(c2ccccc2F)CC1 (configuration not stated)	3	-3	-1
Cc1cccc(N2CCN(C(=O)c3cc(=O)c(OCc4ccccc4)co3)CC2)c1	-1	.	-12
N#CC1C(=N)SC(=N)C(C#N)C1c1ccc(F)cc1F (configuration not stated)	0	24	18
CCc1nc(Cl)c2c3c(sc2n1)CN(CC)CC3	4	.	-3
COc1ccc(N(C)C(=O)c2ccc(Cn3nc(NC(=O)c4ccno4)c4ccccc43)cc2)cc1	16	-5	-7
Cn1ncnc1NC(=O)Cc1cccc(Cl)c1	-10	.	-11
S=c1[nH]nc(-c2cc(-c3cccs3)nc3ccccc23)o1	-1	.	77*
Cc1ccc(Cl)c(Oc2cc(N3CCCC3)ncn2)c1	-16	-8	-4
Cc1nn2c(=O)[nH]c(SCC(=O)NCCc3ccccc3)nc2c1-c1ccccc1	10	1	6
O=C(CSc1nc(=O)n(CCCO)c2c1CCCC2)Nc1cccc([N+](=O)[O-])c1	-3	47*	-6
CCCC(C(=O)O)N1C(=O)/C(=C/c2ccc(O)cc2)SC1=S (configuration not stated)	79*	-4	-4
COc1cc(-c2ccccc2)c2ccccc2n1	0	.	-8
O=C(CSc1nnc(Cc2ccccc2)c(=O)[nH]1)Nc1ccc(OC(F)F)cc1	-7	-7	-7
CC(=NCCCn1ccnc1)c1c(-c2ccccc2)[nH]n(-c2nc3ccccc3s2)c1=O	-4	4	6
O=C(c1snc2c(=O)n(Cc3ccccc3)c(=O)[nH]c12)N1CCSCC1	65*	.	-2
O=C(CSc1nc(=O)n(CCCO)c2c1CCC2)Nc1cccc(F)c1	-10	-5	-6
CN1CCC(=C2c3ccccc3Sc3ccccc32)CC1	54*!	-5	-3
COc1ccc(/C=C2\Oc3c(ccc4c3CN(Cc3ccncc3)CO4)C2=O)cc1	67*	-3	1
Cc1ccc(S(=O)(=O)Nc2ccc(N3CCNC3=O)cc2)cc1C(=O)O	26	-14	-5
CCOC(=O)/C(C#N)=C1/Sc2ccccc2N1C	-2	.	2
CSc1nnc2c(n1)OC(c1ccc(Br)cc1)Nc1ccccc1-2 (configuration not stated)	2	5	-10
SMILES	NPYLR7 ag	mcGAS inh	hcGAS inh
O=C(CCl)N1CCCc2cc([N+](=O)[O-])ccc21	2	96*	1
C=CCCC(O)(CCC=C)c1ccc(CN(CCN2CCOCC2)Cc2ccc(C)s2)o1	-8	-2	-1
CC(C)(C)c1cc2nc(C(=O)N3CCc4ccccc4C3)cc(-c3ccccc3F)n2n1	-13	1	1
CCCN1CCc2c(sc3c2c(NC(CC)CO)nc2nnnn23)C1 (configuration not stated)	69*	.	-5
O=c1oc(C=Cc2ccco2)nc2sc3c(c12)CCCC3	-2	.	-8
CCC(C)[n+]1c(C)cc(C=C2Sc3ccccc3N2C)cc1C (configuration not stated)	173*	.	7
CCN1CCN(C(=O)c2ccc(Cn3ccsc3=NC(=O)c3ccc(OC)c(OC)c3)o2)CC1	45*	.	-16
CCCCc1nc2cc(C(=O)NCCSc3nncn3C)ccc2o1	5	.	-3
O=C(CN1CCOCC1)N1N=C(c2ccc(Br)cc2)CC1c1nc2ccccc2[nH]1 (configuration not stated)	9	-5	-5
Cc1cc(O)c(C=O)c2c1C(=O)Oc1c(COC(=O)/C=C/C(=O)O)c(O)c(C(=O)O)c(C)c1O2	.	67*	69*
COc1ccc(CCN2COc3ccc4c(c3C2)O/C(=C\c2cccnc2)C4=O)cc1	46*	-8	-2
CCCCC(=O)Nc1cc([N+](=O)[O-])ccc1OC	1	.	-5
C=CCOCC(O)CN(Cc1ccc(F)cc1)Cc1cccc(OC)c1 (configuration not stated)	22	-4	-10
CC(=O)O[C@@H]1CC[C@@]2(C)C(CC[C@]3(C)C2CC=C2C4CC(C)(C)CC[C@]4(C(=O)O)CC[C@]23C)C1(C)C (some centres not stated)	.	-4	-5
COCc1c(Br)c(C)nc(OCC(=O)N/N=C\c2cc(I)c(O)c(OC)c2)c1C#N	-5	5	4
CCN(CC)C(=O)CN1CCCCC1c1nc2ccc(F)cc2[nH]1 (configuration not stated)	-4	.	2
Cc1cc(O)c(CN2CCN(C)CC2)c2c1C(=O)/C(=C/c1cc3cc(Br)ccc3o1)O2	4	-7	-9
